The sequences below were run against T1, SCO3205 (MarR family regulator) (Streptomyces coelicolor, UniProt Q9KYU1 1-163) (assay: SPR (ReDCaT); 100 nM SCO3205 dimer; HBS-EP+ buffer: 10 mM HEPES pH 7.4, 150 mM NaCl, 3 mM EDTA, 0.05% (v/v) surfactant P20; 20 C; Biacore T200, ReDCaT SA chip; high values mean tight binding). Conditions: protein: recombinant; tags: N-terminal His tag plus TEV site, not removed; chain copies: 2; label: biotin linker S6 hybridised to overhang; dsDNA, one strand shown.
T1 sequence: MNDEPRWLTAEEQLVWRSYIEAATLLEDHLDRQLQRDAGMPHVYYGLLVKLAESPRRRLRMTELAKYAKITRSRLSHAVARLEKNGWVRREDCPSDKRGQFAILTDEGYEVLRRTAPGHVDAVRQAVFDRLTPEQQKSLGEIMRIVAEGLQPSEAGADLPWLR

Compared with ACGGCACGTAAAGATTGAGAGTTCAAGT, ACGCCGATTTTGTTTAATGTTCAAGGAACC is higher in binding signal: 80.4 %Rmax for the first, 117 %Rmax for the second.

Going from ACGGCACGTAAAGATTGAGAGTTCAAGTATTGGAGT to CGAGACGGTTCCTTGAACATTAAACAAAAT, the binding signal falls from 110 %Rmax to 102 %Rmax.

Compared with CGAGACGGTTCCTTGAACATTAAACA, ACTCCAATACTTGAACTCTCAATCTT is higher in binding signal: 68.6 %Rmax for the first, 116 %Rmax for the second.

Compared with ACGCCGATTTTGTTTAATGTTC, CGAGACGGTTCCTTGAACATTAAACAAAATCG is higher in binding signal: 5.1 %Rmax for the first, 108 %Rmax for the second.

Going from ACGGCACGTAAAGATTGAGAGTTCAAGTATTG to ACGCCGATTTTGTTTAATGTTCAAGGAAC, the binding signal falls from 112 %Rmax to 109.7 ± 0.566 %Rmax.

Going from CATGGCTACTCCAATACTTGAACTCTCAA to ACTCCAATACTTGAACTCTCAATCTTTACGTGCCGT, the binding signal rises from 35.7 ± 0.566 %Rmax to 115 %Rmax.

First: ACGGCACGTAAAGATTGAGAGTTCAA
Second: ACGCCGATTTTGTTTAATGTTCAA
The binding signal of the first is lower: 4.7 %Rmax for the first, 29.9 %Rmax for the second.

Going from ACGCCGATTTTGTTTAATGTTCAAGG to TTTTGTTTAATGTTCAAGGAACCGTCTCG, the binding signal rises from 81 %Rmax to 127.2 ± 0.636 %Rmax.

First: CGAGACGGTTCCTTGAACATTAAACAAA
Second: ACTCCAATACTTGAACTCTCAATCTTTACG
The binding signal of the first is lower: 68.4 %Rmax for the first, 119 %Rmax for the second.

Compared with ACTCCAATACTTGAACTCTCAATCTTTA, ACGCCGATTTTGTTTAATGTTCAAGGAACCGTCT is higher in binding signal: 115 %Rmax for the first, 118 %Rmax for the second.

Going from ACTCCAATACTTGAACTCTCAATCTTTACGTG to ACTCCAATACTTGAACTCTC, the binding signal falls from 108 %Rmax to 7.8 %Rmax.

First: ACGGCACGTAAAGATTGAGAGTTCAAGTATTGGA
Second: ACTCTCAATCTTTACGTGCCGTCAATCTA
The binding signal of the first is higher: 116 %Rmax for the first, 3.05 ± 0.354 %Rmax for the second.

For AAGAAGTTCAAGCTTCAACCAAAA, the binding signal was 95.2 %Rmax.

— PMC3737563, “Investigation of DNA sequence recognition by a streptomycete MarR family transcriptional regulator through surface plasmon resonance and X-ray crystallography”
